Results reported in PubChem BioAssay (NCI).
This is part of a sample that, as a whole, favours compounds with a hit. Of some 79,000 tested, about 15% had one in any assay. Values without a mark were called inactive. Calls of active or inactive are those of the source. No stated cut-off is given here; in the data, active means growth inhibition above about 70%; inactive means the rest.

Tests used:
[1] = NCI Yeast Anticancer Drug Screen. Data for the rad50 strain (AID 155);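 further: 0% = growth of vehicle-only cultures of the same strain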; settings: S. cerevisiae rad50 strain growth inhibition, active compounds read high
How it was run: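 Inhibition values express reduced yeast growth in compound-treated cultures relative to vehicle-treated controls.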

[2] = NCI Yeast Anticancer Drug Screen. Data for the mec2-1 strain (AID 157); settings: S. cerevisiae mec2-1 strain, active compounds read high
How it was run: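 Vehicle-treated cultures served as reference for growth inhibition of compound-exposed mec2-1 yeast.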

[3] = NCI Yeast Anticancer Drug Screen. Data for the sgs1 mgt1 strain (AID 161);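 further: 0% = growth of cultures given vehicle only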; settings: S. cerevisiae sgs1 mgt1 strain, active compounds read high
How it was run: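 Test agents were incubated with a DNA-repair-mutant yeast strain. Growth was then read and compared against vehicle-treated controls.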

[4] = NCI Yeast Anticancer Drug Screen. Data for the cln2 rad14 strain (AID 165);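 further: 0% = growth equal to vehicle treated cultures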; settings: S. cerevisiae cln2 rad14 strain, active compounds read high
How it was run: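 Each compound was tested on cln2 rad14 yeast. Inhibition of growth was calculated against vehicle-exposed controls.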

[5] = NCI Yeast Anticancer Drug Screen. Data for the bub3 strain (AID 167); settings: S. cerevisiae bub3 mutant strain, active compounds read high
How it was run: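 Steps: expose the mutant yeast strain to compound; grow alongside vehicle-treated cultures; measure growth; express inhibition against the vehicle cultures.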

[6] = NCI Yeast Anticancer Drug Screen. Data for the mlh1 rad18 strain (AID 175); settings: S. cerevisiae mlh1 rad18 strain growth inhibition, active compounds read high
How it was run: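 Vehicle-treated cultures served as the reference for growth inhibition in a yeast strain carrying DNA damage repair alterations exposed to each compound.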

[7] = at 5.0 µM (retest, dose inferred, filed as 0.5)
[8] = at 50.0 µM (retest, dose inferred, filed as 5.0)

SMILES	growth inhibition [1, 7]	growth inhibition [1, 8]	growth inhibition [2, 7]	growth inhibition [2, 8]	growth inhibition [3, 7]	growth inhibition [3, 8]	growth inhibition ([3]; at 50.0 µM)	growth inhibition [4, 7]	growth inhibition [4, 8]	growth inhibition ([4]; at 50.0 µM)	growth inhibition [5, 7]	growth inhibition [5, 8]	growth inhibition ([5]; at 50.0 µM)	growth inhibition [6, 7]	growth inhibition [6, 8]	growth inhibition ([1]; at 50.0 µM)	growth inhibition ([6]; at 50.0 µM)
O=C1C=C(N2CC2)C(=O)C=C1N1CC1	91% (active)	98% (active)	90% (active)	99% (active)	27%	41%	88% (active)	24%	25%	89.2% (active)	20%	55%	87.7% (active)	94% (active)	97% (active)		
O=C(CBr)c1ccncc1	99% (active)	99% (active)	100% (active)	100% (active)	100% (active)	99% (active)		99% (active)	99% (active)		100% (active)	99% (active)		95% (active)	98% (active)		
C[CH2][Sn]([CH2]C)([CH2]C)[CH2]C	6%	54%	3%	22%	-3%	58%		-6%	12%		0%	35%		-8%	44%		
O=C(CBr)OCCBr	59%	99% (active)	33%	99% (active)	73% (active)	100% (active)		25%	98% (active)		56%	99% (active)		29%	98% (active)		
CC1=C2C(=CC(C)(C)[C@@H]2O)C(=O)[C@](C)(O)C12CC2	44%	92% (active)			53%	91% (active)	80.8% (active)	23%	90% (active)	84.8% (active)	12%	39%	7.1%	35%	91% (active)	80.6% (active)	78.3% (active)
c1ccc(C[As](c2ccccc2)c2ccccc2)cc1	99% (active)	3%						98% (active)	-98%	99.2% (active)	99% (active)	22%	99.4% (active)	99% (active)	23%	99.2% (active)	99.2% (active)
O=C(CF)CCl	89% (active)	98% (active)	25%	99% (active)	88% (active)	65%		79% (active)	99% (active)		32%	99% (active)		69%	98% (active)		
CCCC1CC[N-]CC1.CCCC1CC[N-]CC1.N#C[S-].N#C[S-].[Cd]	31%	86% (active)	10%	59%	10%	76% (active)		9%	65%		8%	56%		-14%	46%		
CC(Cc1ccc2c(c1)OCO2)NN (stereo unspecified)	-2%	37%	-5%	6%	-2%	59%		-5%	-8%		2%	34%		-20%	16%		
CCOC(=O)C1=C(C)/C(=C/c2[n-]c(C)c(C(=O)OCC)c2C)N=C1C.CCOC(=O)C1=C(C)/C(=C/c2[n-]c(C)c(C(=O)OCC)c2C)N=C1C.[Zn+2]	4%	55%			2%	34%	98.8% (active)	7%	6%	98.2% (active)	4%	55%	99.4% (active)	6%	55%	99% (active)	98.2% (active)
C/C(=N\NC(=S)N1CC2CCC(CC2)C1)c1nccs1	89% (active)	98% (active)	77% (active)	99% (active)	92% (active)	99% (active)	87% (active)	86% (active)	98% (active)	87.2% (active)	95% (active)	99% (active)	86.5% (active)	95% (active)	98% (active)		
O=[N+]([O-])/C=C/c1cccc([N+](=O)[O-])c1	98% (active)	99% (active)	99% (active)	100% (active)	100% (active)	100% (active)		35%	99% (active)		97% (active)	100% (active)		-9%	99% (active)		
